Here are results for 19 compounds from PubChem BioAssay (NCATS).

The structures appear in SMILES notation. “And” between values parts separate entries of the source, which are not always exact repeats. Equal values may be shown once. Records with an inconclusive call do not appear. The source made the active and inactive calls. The call rests on the fitted dose curve; in most records, active means well fitted curve in the direction sought with a large enough effect; inconclusive means small, poorly fitted or top-dose-only effect, or another doubt; inactive means no such curve, though single readings can be large; an effect the other way counts as inactive or inconclusive.

A short description of test [1]: qHTS of pediatric cancer cell lines to identify multiple opportunities for drug repurposing: Primary screen for DAOY cells (AID 1347090). Further: nearly all actives have a fitted effect of over 55% in size. Further: potency means the concentration at half of the fitted maximal effect. The procedure, abridged:
(§1)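 Viability measured as metabolically active cells via CellTiter-Glo luminescence following 48 hours of compound exposure, 11-point dilutions in confirmatory testing. 500-1,000 cells/well plated 5 hours before dosing; controls were DMSO and 2.3 µM bortezomib.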
A general note: In qHTS, concentration-response curves come from the screen itself.

The nature of test [2]: qHTS of pediatric cancer cell lines to identify multiple opportunities for drug repurposing: Primary screen for SJ-GBM2 cells (AID 1347091). Further: potency means the concentration at half of the fitted maximal effect. Summed up:
as §1

Test [3] in a line: qHTS of pediatric cancer cell lines to identify multiple opportunities for drug repurposing: Primary screen for A673 cells (AID 1347092). Further: nearly all actives have a fitted effect of over 45% in size. Further: potency means the concentration at half of the fitted maximal effect. Summed up: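 Luminescence from CellTiter-Glo, taken after 15 min at room temperature, served as the proxy for metabolically active cells following 48 h treatment. Both potency and efficacy were taken from curves fitted to the titration data.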

Test [4] can be described thus: qHTS of pediatric cancer cell lines to identify multiple opportunities for drug repurposing: Primary screen for BT-37 cells (AID 1347094). Further: potency means the concentration at half of the fitted maximal effect. Summed up: (§2)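 CRCs from 8- or 11-point titrations (lowest final 0.59 nM NPC, 0.78 nM MIPE). Cell viability: CellTiter-Glo after 48 h incubation, 15 min room-temperature development, luminescence imaging.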
A short description of test [5]: qHTS of pediatric cancer cell lines to identify multiple opportunities for drug repurposing: Primary screen for NB-EBc1 cells (AID 1347095). Further: potency means the concentration at half of the fitted maximal effect. Summed up: as §2
The nature of test [6]: qHTS of pediatric cancer cell lines to identify multiple opportunities for drug repurposing: Primary screen for U-2 OS cells (AID 1347096). Further: nearly all actives have a fitted effect of over 50% in size. Further: potency means the concentration at half of the fitted maximal effect. Summed up:
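Viability after 48 h compound treatment at 37C, 500-1,000 cells/well, read as ATP luminescence with CellTiter-Glo. Primary screens used 11-point (MIPE, 0.78 nM-46 µM) or 8-point (NPC, 0.59 nM-46 µM) final concentrations; follow-up screens used 11-point dilutions.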

Test [7] is described as follows: qHTS of pediatric cancer cell lines to identify multiple opportunities for drug repurposing: Primary screen for Saos-2 cells (AID 1347097). Further: nearly all actives have a fitted effect of over 40% in size. Further: potency means the concentration at half of the fitted maximal effect. The procedure, abridged:
as §2

Test [8] can be described thus: qHTS of pediatric cancer cell lines to identify multiple opportunities for drug repurposing: Primary screen for SK-N-SH cells (AID 1347098). Further: nearly all actives have a fitted effect of over 65% in size. Further: potency means the concentration at half of the fitted maximal effect. The procedure, abridged: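 Cells (500-1,000/well) rested 5 h, then received compounds for 48 h; metabolically active cells were measured by CellTiter-Glo luminescence. Final concentrations spanned up to 46 µM (MIPE, 11-point) or 0.59 nM-46 µM (NPC, 8-point) in primary screens, 11-point in follow-ups.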

A short description of test [9]: qHTS of pediatric cancer cell lines to identify multiple opportunities for drug repurposing: Primary screen for SK-N-MC cells (AID 1347093). Further: potency means the concentration at half of the fitted maximal effect. Summed up: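 Metabolically active cells were quantified by ATP-dependent luminescence (CellTiter-Glo, 15 min at room temperature) following 48 h treatment. Cells had been plated at 500-1,000 per well and settled for 5 h beforehand.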

Test [10] is described as follows: qHTS of pediatric cancer cell lines to identify multiple opportunities for drug repurposing: Primary screen for NB1643 cells (AID 1347099). Further: nearly all actives have a fitted effect of over 50% in size. Summed up: as §2

In the case of `CN(C)CCOC(c1ccccc1)c1ccccc1`, the Potency result in test [1], in [2], in [3], in test [4], in test [5] and in [6] was “inactive” throughout. The Potency result in [7] and in [8] was “inactive” throughout.
As to `CN1CCN2c3ccccc3Cc3ccccc3C2C1` (stereo not drawn), the Potency entry in test [1], in test [2], in test [3], in [9], in [4] and in test [5] was “inactive” each time. Besides, the Potency entry in test [6], in [7], in test [8] and in test [10] was “inactive” each time.
Consider `O=C1c2c(O)ccc(O)c2C(=O)c2c(NCCNCCO)ccc(NCCNCCO)c21`, for which the Potency in [1] was 2.96 µM (active) and 2.66 µM (active); in test [2] it was 332 nM (active) and 422 nM (active); in test [3] it was 590 nM (active) and 168 nM (active); in test [9], 235 nM (active) and 1 nM (active); in test [4], 243 nM (active) and 38.9 nM (active); in test [5], 74.3 nM (active) and 59.6 nM (active). The Potency was 18.7 µM (active) and 10.6 µM (active) in test [6]; 1.66 µM (active) and 1.68 µM (active) in test [7].
In the case of `CCc1cccc2c3c([nH]c12)C(CC)(CC(=O)O)OCC3` (stereo not drawn), the Potency entry in [1], in test [2], in [3], in test [4], in test [6] and in [8] was “inactive” throughout.
As for `N[C@@H](Cc1c[nH]c2ccc(O)cc12)C(=O)O`, the Potency result in [1], in [2], in test [3], in [6] and in test [7] was “inactive” in each case.
Turning to `COc1cc2nc(N(C)CCCNC(=O)C3CCCO3)nc(N)c2cc1OC` (stereo not drawn), the Potency entry in [1], in test [2], in test [3], in test [4], in test [6] and in test [10] was “inactive” in each case.
Regarding `NCCCCCC(=O)O`, the Potency result in test [1], in [2], in [3], in test [9], in test [4] and in [6] was “inactive” each time.
As to `CC(C)NCC(O)COc1ccc(CCOCC2CC2)cc1` (stereo not drawn), the Potency result in test [1], in test [2], in test [3], in test [4], in test [5] and in test [6] was “inactive” each time. Further, the Potency entry in test [7], in test [8] and in test [10] was “inactive” throughout.
Turning to `CCCCc1oc2ccccc2c1C(=O)c1cc(I)c(OCCN(CC)CC)c(I)c1`, the Potency is 5.9 µM (active) in test [1]; 8.33 µM (active) in test [2]; 4.69 µM (active) and 26.6 µM (active) in test [3]; 30.9 µM (active) in test [4]; 7.43 µM (active) in test [6]; 18.7 µM (active) and 26.6 µM (active) in test [7]. Moreover, the Potency in test [8] was 8.57 µM (active) and 21.7 µM (active).
For `O=C1N(c2ccccc2)c2ccccc2C1(Cc1ccncc1)Cc1ccncc1`, the Potency result in [1], in test [2], in test [3], in test [4], in test [5] and in test [6] was “inactive” each time. Further, the Potency result in test [7] and in [10] was “inactive” in each case.
With `CC(C)Cc1ccc(C(C)C(=O)O)cc1` (stereo not drawn), the Potency result in test [1], in test [2], in test [3], in [9], in test [5] and in test [6] was “inactive” each time. Further, the Potency entry in test [7] and in [8] was “inactive” throughout.
On to `Clc1ccc2nsnc2c1NC1=NCCN1`, for which the Potency entry in test [1], in test [2], in [3], in test [4], in [6] and in [7] was “inactive” throughout.
For the compound `Cc1cc(C(C)(C)C)cc(C)c1CC1=NCCN1`, the Potency result in test [1], in [2], in test [3], in test [4], in test [5] and in test [6] was “inactive” in each case. In addition, the Potency entry in [10] is “inactive”.
Take `COc1ccc(C2CNC(=O)C2)cc1OC1CCCC1` (stereo not drawn): the Potency result in [1], in test [2], in [3], in test [9], in test [4] and in test [5] was “inactive” each time. In addition, the Potency result in test [6] and in test [10] was “inactive” throughout.
With `CC(=O)OCC(CCn1cnc2cnc(N)nc21)COC(C)=O`, the Potency entry in test [1], in test [2], in test [3], in test [9], in test [4] and in test [5] was “inactive” throughout. Also, the Potency result in test [6], in [7], in test [8] and in test [10] was “inactive” in each case.
As to `COC(=O)Nc1nc2ccc(C(=O)c3cccs3)cc2[nH]1`, the Potency in test [1] was 11.8 nM (active) and 106 nM (active); in [2], 1 nM (active) and 119 nM (active); in test [3], 5.9 nM (active); in [9] it was 4.7 nM (active) and 94.4 nM (active); in test [4] it was 15.3 nM (active) and 276 nM (active); in test [5], 1 nM (active) and 84.1 nM (active). Also, in test [7], the Potency is 4.7 nM (active) and 94.4 nM (active). In test [8], the Potency result is “inactive”.
For `Clc1ccc2c(c1)C(N1CCNCC1)=Nc1ccccc1O2`, the Potency result in test [1], in test [2], in test [3], in test [4], in test [5] and in [6] was “inactive” throughout. For the same compound, in [7], the Potency entry is “inactive”.
On to `Cn1ccc2cc3c(cc21)CCN3C(=O)Nc1cccnc1`, for which the Potency entry in test [1], in [2], in test [9], in [4] and in test [6] was “inactive” in each case. In addition, the Potency in [3] is 11800 nM (active).
On to `NCCc1cnc[nH]1`, for which the Potency result in [1], in test [2], in [3], in test [4] and in test [6] was “inactive” each time.
